Rows were chosen to be rich in hits. Some 2.6% of all compounds tested hit in one or more screens of this group.
Cruzain inh noDet: qHTS Assay for Promiscuous and Specific Inhibitors of Cruzain (without detergent) | Potency, µM, actives largely listed as inhibitors | 2.3% of 200,000 active | purified cruzain, Z-FR-AMC fluorescence, no detergent; note: nearly all actives have a fitted effect of over 40% in size
Target sequence (P25779 123-467 limits assumed): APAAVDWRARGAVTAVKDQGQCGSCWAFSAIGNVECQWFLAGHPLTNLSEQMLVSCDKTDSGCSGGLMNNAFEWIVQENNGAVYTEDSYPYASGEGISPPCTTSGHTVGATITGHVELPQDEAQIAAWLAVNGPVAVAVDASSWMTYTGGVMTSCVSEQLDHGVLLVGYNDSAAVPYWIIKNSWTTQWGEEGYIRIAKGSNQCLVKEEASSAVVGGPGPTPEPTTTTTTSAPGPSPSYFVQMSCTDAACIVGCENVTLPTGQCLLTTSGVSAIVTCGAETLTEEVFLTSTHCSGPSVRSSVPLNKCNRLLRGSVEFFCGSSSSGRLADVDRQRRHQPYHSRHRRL
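Purified cruzain at 1.5 nM, pre-incubated 15 min with compound at room temperature in 100 mM sodium acetate pH 5.5, 5 mM DTT, 0.00005% Triton X-100. Reaction started with 2 uM Z-FR-AMC; AMC fluorescence increase over 60 s gives rate.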
Cruzain inh Det: qHTS Assay for Promiscuous and Specific Inhibitors of Cruzain (with detergent); purified cruzain, Z-FR-AMC fluorescence, 0.01% Triton; Potency, µM, most hits filed as inhibitors; 0.43% of 200,000 active; AID 1478, 2009; note: nearly all actives have a fitted effect of over 40% in size
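In this qHTS format, compounds are incubated with 1.5 nM cruzain for 15 min at room temperature before 2 uM Z-FR-AMC is added. Release of AMC is followed at 360/450 nm, and progress is taken as the 60 s fluorescence difference.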
Hits are given with their value; – = inactive; ? = inconclusive; ! = a repeat was not active. Calls come from the whole dose curve; as a rule, active = well fitted curve in the direction sought with a large enough effect; inconclusive = small, poorly fitted or top-dose-only effect, or another doubt; inactive = no such curve, though single readings can be large; an effect the other way counts as inactive or inconclusive.

SMILES | Cruzain inh noDet | Cruzain inh Det
O=C1CSC(=S)N1/N=C/C=C/c1ccccc1 | 32µM | ?
CN(C)c1ccc(C(=C2C=CC(=[N+](C)C)C=C2)c2ccc(N(C)C)cc2)cc1 | 20µM! | –
Clc1cccc(-c2cc3nc4c(c(N5CCN(c6cnccn6)CC5)n3n2)CCCC4)c1 | ? | –
COc1ccccc1CNCC(O)(c1ccc(Cl)cc1)c1ccc(Cl)cc1 | – | –
CCCSc1nc(SCC(=O)NCc2ccccc2)c2c3c(sc2n1)COC(C)(C)C3 | – | –
COC(=O)c1ccc(/C=N/Nc2nc(-c3ccccc3)cs2)cc1 | 13µM | –
N#C/C(=C\C=C\c1ccccc1)c1nc(-c2ccc3c(c2)OCO3)cs1 | 25µM | –
Cc1c(C(=O)N2CCCC2)oc2c1-c1nn(CC(=O)NCc3ccccc3F)cc1CC2 | – | –
CC(=O)NC(=S)Nc1ccc(-c2nc3ccc(C)cc3s2)cc1 | 6.3µM | –
O=C1NN(c2ccccc2)C(=O)C2C1C1C=CC2C12CC2 (stereo not given) | – | –
CCOC(=O)c1c(-c2ccc(C)cc2)csc1NC(=S)NC(=O)c1ccccc1 | 25µM | –
O=C1OC(c2ccccc2)=N/C1=C\N1CCCCC1 | – | –
CCOC(=O)c1c(-c2ccc(F)cc2)csc1NC(=O)c1c(-c2ccccc2)noc1C | – | –
CCCCc1ccc(-c2c(C#N)c(N)nc3c2CCCC3)s1 | 25.1µM | –
Cc1ccc(-c2csc(NC(=S)NC(=O)c3cccs3)n2)cc1 | 15.8µM | –
Cc1cc(C(=O)CSc2nnc(-c3ccccc3)o2)c(C)n1CC1COc2ccccc2O1 (stereo not given) | 20µM | –
COc1ccc2[nH]cc(CCNc3ncnc4ccc(-c5ccc6c(c5)OCO6)cc34)c2c1 | 32µM | –
COc1cc(NC(=O)Nc2cccc(Cl)c2)c(OC)cc1NC(=O)CN1CCCCC1 | – | –
Cc1noc(C)c1C(=O)N1CCC2(CCN(Cc3ccccc3)CC2)CC1 | – | –
O=C(C1COc2ccccc2O1)N1CCN(c2ccccc2F)CC1 (stereo not given) | – | –
O=C(CCC(=O)OCC(=O)c1ccc([N+](=O)[O-])cc1)NC1CCCCC1 | – | –
Cc1cc(-c2ccc(N=Nc3ccc4c(S(=O)(=O)O)cc(S(=O)(=O)O)c(N)c4c3O)c(C)c2)ccc1N=Nc1ccc2c(S(=O)(=O)O)cc(S(=O)(=O)O)c(N)c2c1O | ? | 28µM
O=C(/C=C/c1cccnc1)c1ccc(NC(=O)c2cccc(Br)c2)cc1 | 25µM | –
CCC12C(=O)C(CC)(C(c3ccccc3)=C1c1ccccc1)[C@@H]1C(=O)N(c3ccc(C)cc3)C(=O)C12 (stereo not given in full) | ? | –
O=C(CSc1nnc2scc(-c3ccc(Cl)cc3)n12)NCc1ccc2c(c1)OCO2 | – | –
SMILES | Cruzain inh noDet | Cruzain inh Det
COc1cccc(OCCCn2cc(/C=C3/C(=N)N4C=C(C)SC4=NC3=O)c3ccccc32)c1 | 13µM | –
CCC(=O)NC(NC(=S)Nc1ccc(S(N)(=O)=O)cc1)C(Cl)(Cl)Cl (stereo not given) | – | –
CC(=O)[C@@H]1[C@@H]2C(=O)N(C3CCCCC3)C(=O)[C@@H]2C2c3ccccc3C=CN21 (stereo not given in full) | – | –
CCOC(=O)c1c(-c2ccccc2)csc1NC(=O)c1cc2ccccc2oc1=O | 15.8µM | –
O=C(Nc1ccccc1NC(=O)c1ccco1)c1ccco1 | – | –
CCOC(=O)N1CCN(c2nc(-c3ccc(Cl)cc3)cs2)CC1 | – | –
CC(C)c1ccc(/C=C(\C#N)c2nc(-c3ccc(O)cc3)cs2)cc1 | ? | –
COc1ccc(C(=O)N2CCC3(CC2)CN(c2ccccn2)C3)cc1 | – | –
O=C(Nc1nccs1)C1CCCN(S(=O)(=O)c2cccc3cccnc23)C1 (stereo not given) | – | –
CCOc1ccc(Nc2oc(-c3ccc(Cl)cc3)nc2C#N)cc1 | ? | –
N#Cc1c(N)nc2c(c1N)CC(=O)N2c1ccccc1-c1ccccc1 | – | –
COc1ccc(Oc2nccc(-c3ccc(Cl)cc3)n2)cc1 | – | –
COc1ccc2c(c1)CC/C(=C\C=C\c1ccccc1OC)C2=O | ? | –
O=C(CNC(=O)c1ccccc1F)OCc1cc(=O)n2nc(C3CC3)sc2n1 | – | –
CCOC(=O)c1c(NC(=S)Nc2ccccc2)sc2c1CCN(CCc1ccccc1)C2 | – | –
O=C(NCCCc1nc2ccccc2n1Cc1cccc(Cl)c1)C1CCCCC1 | – | –
Cc1ccc2oc(-c3cc(NC(=O)c4oc5ccccc5c4C)ccc3Cl)nc2c1 | 3.2µM | –
COC(=O)c1ccc(Sc2ccc(C)cc2)c(N)c1 | – | –
Cc1nnc(OC(C)C)c2nn(-c3ccccc3F)c(C)c12 | – | –
Cc1cc(NC(=O)c2cn(C3CCCCC3)c(=O)c3c2c2ccccc2n3C)no1 | – | –
O=C(NC1CCCCC1)N1CCC(c2nc3ccccc3[nH]2)CC1 | – | –
COc1ccc(OC)c(NC(=O)c2cc(CN3CCCC3)on2)c1 | – | –
Cc1ccc(N2C(=O)/C(=C/c3cccnc3)SC2=S)cc1 | ? | –
COc1ccccc1NC(=O)CN1C(=O)C2(SCC(=O)N2c2ccc(F)c(F)c2)c2ccccc21 (stereo not given) | 15.8µM | –
O=C(Nc1ccc(F)cc1)c1cccnc1N1CCCCC1 | – | –
SMILES | Cruzain inh noDet | Cruzain inh Det
COc1ccc(C2NC(=O)NC(C)=C2C(=O)Nc2cccc(C)c2C)cc1 (stereo not given) | – | –
CC(C)CC12CN3CCN(CC(C3)C1O)C2 (stereo not given) | – | –
Cc1ccc(NC(=S)NC(NC(=O)c2ccccc2)C(Cl)(Cl)Cl)c(C)c1 (stereo not given) | – | –
CCCC(=O)Nc1nc(C)c(-c2csc(Nc3ccccc3OC)n2)s1 | – | –
FC(F)(F)c1ccc(Cl)c(N/N=C/c2ccc(N3CCOCC3)s2)c1 | 10µM | –
COc1ccc(-n2nc([N+](=O)[O-])c(=NCCc3ccc(OC)c(OC)c3)n2O)cc1 | – | –
Cc1cc(C)n(-c2ccc(C(=O)OCC(=O)Nc3ccccc3[N+](=O)[O-])cc2)n1 | – | –
COc1cc2nc(N3CCN(C(=O)[C@H]4CCCO4)CC3)nc(N)c2cc1OC | – | –
Cc1nnc(SCc2nc3ccccc3[nH]2)s1 | – | –
C=C(C)Cn1c(SCC(=O)O)nnc1-c1ccc(C(C)(C)C)cc1 | ? | –
Cn1nnnc1SCCCNCc1cc(Cl)ccc1OCc1ccccc1 | – | –
COc1ccc(-c2noc(-c3ccccc3OCC(=O)Nc3ccc(C(C)=O)cc3)n2)cc1 | – | –
COCCn1c(=O)c(C)nc2cnc(OCc3ccccc3)nc21 | – | –
O=C(C1CCC(=O)N1C1CCCCC1)N1CCC2(CC1)OCCO2 (stereo not given) | – | –
Cc1ccccc1Nc1nc(-c2ccccc2)c(C(=O)Nc2cccnc2)s1 | – | –
Cc1ccccc1CNC(=O)C1CCCCN1S(=O)(=O)c1ccc(F)cc1 (stereo not given) | – | –
COC(=O)/C=C1/SC(=NC(=O)c2ccccc2)NC1=O | – | –
N#Cc1c(SCC(=O)N2CCCCC2)nsc1SCC(=O)N1CCCCC1 | – | –
CCC(C)(C(=O)NC1CCCCC1)N(Cc1ccco1)C(=O)CNC(=O)c1ccccc1 (stereo not given) | – | –
Cc1nn(Cc2ccc(C(=O)n3cccn3)o2)c(C)c1Br | – | –
O=C(CCNS(=O)(=O)c1cccc2nonc12)Nc1ccc(F)cc1 | – | –
CCOc1cc(C)c(S(=O)(=O)NC2CCCCC2)cc1C | – | –
Cc1ccc(C(=O)/C=C/c2cn(CC(O)CN3CCc4ccccc43)c3ccccc23)cc1 (stereo not given) | 10µM | –
O=C(Cc1ccccc1)Nc1nc2ccccc2[nH]1 | – | –
CNc1oc(/C=C/c2ccccc2)nc1C#N | ? | 25µM
